Screening data deposited in PubChem by several laboratories.
V-ATPase pH – regulators of yeast V-ATPase proton transport; response, % at 10 µM; S. cerevisiae, pHLuorin cytosolic pH fluorescence; hit rate 0.37% among 350,000; in the data active = response mostly above about 7.3%, no sharp cut-off; inactive = mostly below about 5.4%; note: actives read high
TIM10 inh – TIM10 yeast growth inhibition; S. cerevisiae TIM10 strain growth, BacTiter-Glo luminescence, 24 h; inhibition, % at 10 µM; hit rate 1.4% among 330,000; AID 463195;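 active = inhibition of 40% or more at the single tested concentration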;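 note: wild-type TIM10 isogenic control strain grown at permissive 25 °C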
NALP1 yeast inh – inhibitors of NALP1 inflammasome in yeast; S. cerevisiae NALP1/ASC/caspase-1 growth, X-gal OD620, 72 h; inhibition, % at 10 µM; hit rate 0.61% among 280,000; AID 2071; in the data active = inhibition mostly above about 24%, no sharp cut-off; inactive = mostly below about 32%
tim10-1 inh – growth inhibitors of tim10-1 mutant yeast; S. cerevisiae tim10-1 ts strain growth, BacTiter-Glo, 24 h; inhibition, % at 20 µM; hit rate 2.2% among 330,000;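 active = inhibition of at least 40%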;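 note: mutant grown at 25 °C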
NALP3 yeast inh – NALP3 inhibition in yeast. AID 2825. inhibition, % at 10 µM. hit rate 0.39% among 330,000. Yeast reconstituted NLRP3/ASC/caspase-1, beta-gal luminescence, 24 h;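 active = inhibition of 50% or more; inactive = inhibition below 50%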
tim23-1 inh – inhibits growth of tim23-1 mutant yeast | hit rate 1.3% among 330,000 | AID 463212 | S. cerevisiae tim23-1 growth, BacTiter-Glo luminescence, 24 h | inhibition, % at 20 µM;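 active = growth inhibition of the mutant yeast at or above 50%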;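 note: temperature-sensitive mutant grown at 25 °C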
Of the large screens only hits and unclear results are named; the others gave an inactive call. An excerpt weighted towards active compounds, which were near 4.2% of everything screened.

CCOC(=O)c1c(C)[nH]c(C(=O)CSc2ccccc2)c1C	V-ATPase pH 14.4
Nc1c2c(nc3sc4c(c13)CCCCC4)CCCCC2	NALP1 yeast inh 63.8
O=C(NCCc1ccccc1)C(=O)Nc1ccc([N+](=O)[O-])cc1	NALP1 yeast inh 29.8
Cc1cccc(N2CCN(S(=O)(=O)c3ccc4[nH]c(=O)ccc4c3)CC2)c1C	none
CC(=O)C1C(c2ccc(F)cc2)c2c(noc2C)CC1(C)O (configuration not stated)	none
Cc1cc(NS(=O)(=O)c2ccc(NC(=O)/C=C/c3ccco3)cc2)nc(C)n1	NALP1 yeast inh 37.9
COc1cccc(NC(=O)C2CC2)c1	none (no result: NALP1 yeast inh)
CN(CCOC(=O)c1cccc(Br)c1)C(C)(C)C	NALP1 yeast inh 27.6
CCSc1nnc(Cc2cc(=O)[nH]c(=O)[nH]2)n1-c1cc(C)ccc1C	NALP1 yeast inh 28.2
COc1cc2sc3cc(NCc4ccc5c(c4)OCO5)ccc3c(=O)c2cc1OC	none (no result: NALP1 yeast inh)
CCC1(CC)C(=O)N(C)C(=O)NC1=Nc1ccc(OC)cc1	NALP1 yeast inh 41.1
O=C(c1ccc(N2CCOCC2)cc1[N+](=O)[O-])N1CCOCC1	NALP1 yeast inh 33.9
CCc1ccc(C(=O)COC(=O)C2CCN(c3ccc(C(F)(F)F)cn3)CC2)cc1	none (no result: NALP1 yeast inh)
CC(=O)c1c(C)[nH]c(C(=O)CSc2nnc(CN3CCCCCC3=O)n2-c2ccccn2)c1C	NALP1 yeast inh 41.7
Cc1cc(C)nc(SCc2cc(=O)c(OC(=O)c3cc([N+](=O)[O-])ccc3Cl)co2)n1	none
O=S(=O)(c1ccc(F)c(F)c1)N1CCN(CCc2ccccc2)CC1	V-ATPase pH 9.6 (no result: NALP1 yeast inh)
Oc1ccc(Br)cc1/C=N/N1CCCCC1	none
OCC1CCCN(Cc2ccc(-c3ccccc3)cc2)C1 (configuration not stated)	NALP1 yeast inh 34.1
Nc1nc(SCc2ccc(F)cc2)ns1	V-ATPase pH 24.4
O=C(Nc1cccc(Cl)c1)NC1CC2CCC1C2 (configuration not stated)	none
O=C(Nc1ccccc1Cl)c1sccc1-c1ccccc1	none
CCc1ccc(C2NC(C(=O)O)CS2)cc1 (configuration not stated)	NALP1 yeast inh 50.1 (no result: V-ATPase pH, TIM10 inh, tim10-1 inh, NALP3 yeast inh, tim23-1 inh)
Cc1ccc(CNC(=O)C2CCC(=O)N(C3CCCC3)C2)c(F)c1F (configuration not stated)	none
Cc1ccc(C)c(Cn2c(CN(C)Cc3ccccc3)nc3c2c(=O)n(C)c(=O)n3C)c1	NALP1 yeast inh 40.2
CC(=O)c1cc(F)c(N2CCOCC2)cc1C	NALP1 yeast inh 43.7
COc1ccc(S(=O)(=O)N2CCCC(N(C)CCc3ccccc3)C2)cc1OC (configuration not stated)	none
CC(C)CC1(C)NC(=O)N(Cc2cc([N+](=O)[O-])cc3c2OCOC3)C1=O (configuration not stated)	NALP1 yeast inh 23.3
CC(C)(C)CN1C(=O)C(=O)NC[C@@H]1CCCCN	none (no result: NALP1 yeast inh)
O=C(OCc1cccc(F)c1)c1ccc2c(=O)n3c(nc2c1)CCC3	NALP1 yeast inh 34.8
COc1cccc(N2C(=O)C3C(C2=O)C3(c2ccccc2)c2ccccc2)c1 (configuration not stated)	NALP1 yeast inh 31.9
CCCC(=O)c1cc2c(cc1NC(=O)c1cccs1)OCCO2	NALP1 yeast inh 26.7
CC1CN(c2sc(S(C)(=O)=O)nc2S(=O)(=O)c2ccc(Cl)cc2)CC(C)O1 (configuration not stated)	V-ATPase pH 13.2
CCOC(=O)c1c(C)[nH]c(C(=O)COC(=O)CCSc2ccccc2)c1C	none
O=C(CN(c1cccc(C(F)(F)F)c1)S(=O)(=O)c1ccc(Cl)c([N+](=O)[O-])c1)NCc1ccc(F)cc1	none
Cc1ccccc1C1C(C#N)=C2N=C(N)c3c(sc4c3CCCCC4)N2C2=C1C(=O)CC(C)(C)C2 (configuration not stated)	none
CN1CCN(C(=O)C2CCC(=O)N(Cc3cccc(C(F)(F)F)c3)C2)CC1 (configuration not stated)	NALP1 yeast inh 31.9
O=C(c1ccc(S(=O)(=O)Cc2cc(F)ccc2F)c([N+](=O)[O-])c1)N1CCCC1	none
O=C(Nc1ccccc1Cl)c1ccccc1	none
O=C(COC(=O)c1ccc2c(c1)OCCO2)NC1CCCCC1	none (no result: NALP1 yeast inh)
CCOC(=O)c1c(C)[nH]c(C(=O)C(C)OC(=O)c2cnc(C)cn2)c1C (configuration not stated)	none (no result: NALP1 yeast inh)
COc1ccccc1NC1=C(N2CCCCC2)C(=O)c2ccccc2C1=O	NALP1 yeast inh 79.5
COc1cc2c3nnc(-c4ccc(F)cc4)c-3cn(Cc3ccc(F)cc3)c2cc1OC	NALP1 yeast inh 34.9
COc1cc(OCC(N)=O)cc(OC)c1OC	none
CCOc1ccc(NC(=O)COc2ccc(S(=O)(=O)N3CCOCC3)cc2)cc1	none (no result: NALP1 yeast inh)
CC(=O)N(Cc1ccc(F)cc1)c1cccc(C)c1C	none (no result: V-ATPase pH)
NC(=O)/C=C\c1cn(-c2ccccc2)nc1-c1ccc2c(c1)OCCO2	none
COCCCN1Cc2cccc(C(=O)O)c2C1=O	NALP1 yeast inh 37.7
O=C(O)c1ccc2c(=O)n(-c3ccc(F)cc3)c(=S)[nH]c2c1	V-ATPase pH 13.3
N#CC12CCCCC1CC1CCCCC1(C#N)N2CCO (configuration not stated)	none
CCCCn1c(-c2csc3ccccc23)n[nH]c1=S	none
Cc1ccc(NC(=O)COC(=O)c2ccccc2-c2nc3ccccc3s2)c(C)c1	none
CCC12CN(S(=O)(=O)c3ccc(C)cc3)CC(CC)(CN(S(=O)(=O)c3ccc(C)cc3)C1)C2=O	NALP1 yeast inh 41.5
CCOC(=O)Cn1nc(NC(=O)c2ccc(C(=O)OC)cc2)cc1C	none
CC(C)c1ccccc1OCC(=O)NN1C(=O)c2ccccc2C1=O	NALP1 yeast inh 42.3
Cc1ccc(N(CC(=O)NC2CCCCC2)C(=O)Cn2nnc(-c3ccc(C)o3)n2)cc1	V-ATPase pH 13.0
ON=C1c2ccccc2-c2ccccc21	none
CCN(CC)CCCN(Cc1cc2ccc(C)c(C)c2[nH]c1=O)C(=O)NC1CCCCC1	NALP1 yeast inh 23.3
Cc1ccc(CNC(=O)c2cccc(-n3cnnn3)c2)cc1	NALP1 yeast inh 42.9
O=C(NCCCN1CCOCC1)c1ccc(CS(=O)(=O)Cc2ccccc2Cl)o1	NALP1 yeast inh 29.2
O=C(CCNC(=O)c1ccco1)NCCc1ccc(Cl)cc1	NALP1 yeast inh 38.1
CCc1ccc(OCC(=O)OC2CCS(=O)(=O)C2)cc1 (configuration not stated)	NALP1 yeast inh 24.8
O=c1nc(N2CCCC2)nc(N2CCCC2)[nH]1	none
O=C(NCc1ccco1)c1ccc(Oc2ccccc2)cc1	NALP1 yeast inh 40.0
CC1(C)CC(=O)C2=C(C1)Nc1ccccc1NC2c1nc2ccccc2[nH]1 (configuration not stated)	NALP1 yeast inh 39.4
Cc1cc(Br)ccc1OCCNCc1ccccc1	NALP1 yeast inh 29.2
CC(C)NC(=O)c1ccccc1NC(=O)CS(=O)(=O)Cc1ccccc1	NALP1 yeast inh 35.7
COc1ccc(C2N(c3cc(Cl)ccc3OC)C(=O)C3CCCN32)cc1 (configuration not stated)	NALP1 yeast inh 41.1
